Measured values: PubChem BioAssay AID1259422 (The Scripps Research Institute Molecular Screening Center, 2018)
Among all 640,000 compounds or so, about 9,300 (1.5%) were called active. Cut-off read from the data, not from the text of the source: active = inhibition above about 32%; inactive = the rest. The list comes from a sample in which actives are over-represented; it also holds similar structures and randomly drawn compounds.

assay: TEAD-YAP interaction inhibition, primary screen, TEAD-YAP interaction inhibitor project, luminescence, HEK-TIYL cells (AID 1259422); details: TEAD-Gal4/YAP UAS-luciferase luminescence, at 9.12 µM, hits give high values;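 note: 0% = median of test compound wells and 100% = reference inhibitor wells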

SMILES | inhibition
COc1cc2nc(NCc3ccc4c(c3)OCO4)nc(N)c2cc1OC | 8.22% (inactive)
Cc1cc(Cl)cc(Cl)c1OCCOCCN(C)CCO | 3.38% (inactive)
Cc1cc(Cl)ccc1NC(=O)COc1ccc([N+](=O)[O-])cc1 | -9.13% (inactive)
CCCCSc1nnc(NC(=O)C2CC2)s1 | -17.5% (inactive)
CC1CCCC(NC(=O)C2N(C3CCCC(C)C3C)C(=O)C3C(C(=O)Nc4cccc(Cl)c4)C4C=CC32O4)C1C (stereo not given) | -7.64% (inactive)
OC[C@@H]1CCCN1c1ccnc2c(-c3ccc4c(c3)OCO4)cnn12 | 55.2% (active)
Cc1cccc2c(N)c3c(nc12)CCCC3 | -0.9% (inactive)
CCn1c(COc2ccccc2OC)nnc1SCC(=O)NC | 4.57% (inactive)
Cc1ccccc1-n1c(SCC(=O)c2c[nH]c3ccccc23)nnc1-c1cccnc1 | 48.9% (active)
COc1cc(C2C(C(=O)OC3CCCCC3)=C(C)NC3=C2C(=O)CC(c2ccccc2)C3)cc(Cl)c1O (stereo not given) | -1.53% (inactive)
O=C(Nc1ccc2[nH]ncc2c1)c1ccnc(OC2CCN(Cc3ccccc3)CC2)c1 | 82% (active)
O=C(Nc1cccc(O)c1)c1cccnc1 | 24.2% (inactive)
O=C(Cc1cccc(Cl)c1)NCc1ccccc1 | -42.3% (inactive)
CCN(CC)C(=O)C1CCCN(c2ncnc3c2cnn3-c2ccccc2)C1 (stereo not given) | 34.1% (active)
Cc1ccccc1-n1c(SCC(=O)NNC(=O)c2ccco2)nnc1-c1cccnc1 | -12% (inactive)
CCCc1c(C(=O)N[C@H]2C[C@H]3C(=O)N[C@@H](CSCc4ccccc4)C(=O)N3C2)cnn1-c1ccccc1 | 2.64% (inactive)
CCCCN(CC)CCNC(=O)CCNC(=O)Cn1cnc2sc3c(c2c1=O)CCCC3 | -4.71% (inactive)
COc1ccc(C2CC(=O)C3=C(C2)Nc2ccccc2NC3c2cccc(Cl)c2)cc1 (stereo not given) | 1.54% (inactive)
CCOC(=O)COc1ccc2cc(-c3nc4ccccc4s3)c(=O)oc2c1 | -4.53% (inactive)
COCCCNC(=O)/C(C#N)=C/c1ccc(-c2cccc(Cl)c2Cl)o1 | 1.01% (inactive)
O=c1oc2ccccc2cc1-c1ccc(Cl)cc1 | -27% (inactive)
Cc1cccc(N(CC(O)c2ccccc2)S(=O)(=O)c2ccc3c(c2)OCCO3)c1 (stereo not given) | 2.94% (inactive)
N#CC(C#N)=C1SCC(=O)N1c1ccc(F)cc1 | -0.92% (inactive)
O=C(NC1CC1)c1cccc(N2CCc3ccccc3C2)n1 | -13.8% (inactive)

SMILES | inhibition
N#CC1=C(N)Oc2ccc3ccccc3c2C1c1ccc(F)cc1 (stereo not given) | -0.56% (inactive)
O=C1Nc2cc(C(=O)N3CCN(c4ccccn4)CC3)ccc2Nc2ccccc21 | 11.1% (inactive)
CC(C)(C)c1ccc(NC(=O)CSc2cccc[n+]2[O-])cc1 | -49.2% (inactive)
CC(=O)N1c2ccc(NC(=O)c3ccccc3)cc2C(C)(c2ccc(C)cc2)CC1(C)C (stereo not given) | 13.9% (inactive)
O=C(O)CCCCCN1C(=O)/C(=C\c2cccs2)SC1=S | 28.4% (inactive)
COc1cc(Nc2cc(-c3nocc3-c3cnn(C)c3)ccn2)ccc1N1CCOCC1 | 15% (inactive)
Cc1cc(=O)oc2c(/C=N\NC(=O)c3ccc(Br)cc3)c(O)ccc12 | 5.44% (inactive)
CC(NC(=O)CSCc1ccccc1Cl)c1ccccc1 (stereo not given) | -4.44% (inactive)
Cc1ccc(OCC(=O)Nc2ccc(-c3nc4cc(C(C)C)ccc4o3)cc2)cc1 | 20.8% (inactive)
CC(C)(C)c1ccc(CSc2nc3ccc(NC(=O)c4ccccc4)cc3s2)cc1 | 2.44% (inactive)
Cc1nc(NCCCN2CCOCC2)cc(-c2ccccn2)n1 | 5.82% (inactive)
CCC(CO)Nc1ccc2ncc(-c3ccccc3)n2n1 (stereo not given) | 33.7% (active)
COc1ccccc1N1CCN(S(=O)(=O)c2ccccc2[N+](=O)[O-])CC1 | 13% (inactive)
CCOc1cc(CN2CCC(C(=O)NCCc3ccccc3)CC2)ccc1O | -8.29% (inactive)
C=CCOc1ccc(/C=C2\SC(=S)N(CCC(=O)O)C2=O)cc1 | 50.1% (active)
Cc1nc2ccccn2c1C(=O)NCc1ccc(Oc2ccccc2)cc1 | 62.4% (active)
CC(=O)Nc1ccc(Nc2cc(C)nc(NCc3ccc4c(c3)OCO4)n2)cc1 | 31.4% (inactive)
Cc1ccc(Nc2cc(C(=O)O)c3ccccc3n2)cc1 | -9.91% (inactive)
CCCOc1ccc(/C(O)=C2/C(=O)C(=O)N(CCN3CCOCC3)C2c2ccc(F)cc2)cc1C (stereo not given) | -9.41% (inactive)
Cn1c(=O)cc(OCC(=O)NCCN2CCOCC2)c2ccccc21 | -3.6% (inactive)
Oc1ccc2ccccc2c1/C=N/Nc1nccnc1Cl | -25.8% (inactive)
COc1ccc(-c2nc(NCCN3CCOCC3)c3ncn(-c4ccccc4)c3n2)cn1 | 59.2% (active)
COc1ccccc1-n1nnnc1SCC(=O)c1ccc(Br)s1 | 2.7% (inactive)
COCc1ccc(-c2ccc(OC3CCN(c4ncnc5nc[nH]c45)CC3)cc2)cc1 | -7.79% (inactive)

SMILES | inhibition
O=C(OCCN1C(=O)c2cccc3c(N4CCCCC4)ccc(c23)C1=O)c1cc(Cl)cc(Cl)c1 | -2.51% (inactive)
COc1cccc(-n2cc(CN(C)C3CCC(=O)N(Cc4ccccc4F)CC3)cn2)c1 (stereo not given) | 8.57% (inactive)
CCOC(=O)C1=C(C)NC2=C(C(=O)c3ccccc32)C1c1cccc(F)c1 (stereo not given) | -6.85% (inactive)
CC1=C(C(=O)NCc2cccs2)C2(CCCCC2)OC1=O | 13.8% (inactive)
CCOC(=O)N1CCN(C(=O)CN2N=C(c3ccc(OC)cc3)CCC2=O)CC1 | -0.51% (inactive)
Nc1nonc1-c1nc2ccccc2n1CC(=O)N/N=C\c1cccc(F)c1 | 10.8% (inactive)
CCOc1ccc(C2C(C#N)=C(N)N(c3cccc([N+](=O)[O-])c3)C3=C2C(=O)CC(C)(C)C3)cc1 (stereo not given) | -5.19% (inactive)
CCN(CC)C(=O)c1sc(NC(=O)c2c(-c3ccccc3)noc2C)c(C(=O)OC(C)C)c1C | 2.03% (inactive)
COc1ccc2nc3oc(C(=O)NC4CC4)cc3cc2c1 | -62.4% (inactive)
COC(=O)c1ccc2c(c1)C(=O)/C(=C\c1ccccc1O)O2 | -31.1% (inactive)
COc1ccc(-c2nc(Nc3cc(OC)c(OC)c(OC)c3)c3[nH]cnc3n2)cc1 | 54% (active)
COc1ccc2nc(NC(=O)c3ccccc3OC)sc2c1 | 5.95% (inactive)
c1ccc(CN2CCC(Nc3nc(Nc4ccc(N5CCOCC5)cc4)c4ncn(C5CCCCC5)c4n3)CC2)cc1 | 7.35% (inactive)
Cc1nc(NC(=O)c2cc(Br)ccc2Cl)sc1C | -57.6% (inactive)
O=C(Nc1nc(-c2ccc(F)cc2)cs1)c1cc([N+](=O)[O-])ccc1Cl | 42% (active)
COc1cccc2c(=O)n(CC(=O)NCc3ccccc3)ccc12 | 38.8% (active)
COc1ccccc1NC(=O)C1=C(C)Nc2nc3ccccc3n2C1c1cccs1 (stereo not given) | 46.5% (active)
CN(C)c1nc(N)nc(CSc2nnnn2-c2cccc3ccccc23)n1 | 35.1% (active)
CCCCOc1ccc(-c2[nH]nc3c2C2(C(=O)Nc4ccc(C)c(Br)c42)C(C#N)=C(N)O3)cc1 (stereo not given) | 3.07% (inactive)
Clc1ccc(-c2cc(NCCCn3ccnc3)ncn2)cc1 | -76.3% (inactive)
O=C(O)C1CN(C(c2ccccc2)c2ccccc2)C1 | 3.68% (inactive)
COc1cccc(C=Nc2ccc(N)c(Cl)c2)c1O | 6.6% (inactive)
COC(=O)c1nnn(CC(=O)Nc2ccc3c(c2)OCCO3)c1C(=O)OC | 9.22% (inactive)
Cc1cc(C)c(S(=O)(=O)N2CCOCC2)c(C)c1[N+](=O)[O-] | -0.25% (inactive)

SMILES | inhibition
CCN(CC)CCNC(=O)c1ccc(Nc2cc(Nc3ccccc3C(=O)NC)c(C(F)(F)F)cn2)nc1 | 96.8% (active)
Cc1cc(NC(=O)COc2ccccc2Br)no1 | -74.2% (inactive)
c1cc(-c2cncc(N3CCOCC3)c2)nc(Nc2ccc3c(c2)OCO3)n1 | 36.5% (active)
CS(=O)(=O)c1ncc(Cl)c(C(=O)Nc2nc3ccc(F)cc3s2)n1 | -10.7% (inactive)
Cc1ccc(-c2nn3cc(-c4ccccc4)c4c3n2CCCC4)cc1 | -4.85% (inactive)
COc1ccc(CNC(=O)c2ccccc2N(Cc2ccccc2)S(=O)(=O)c2ccc(C)cc2)cc1 | 1.46% (inactive)
Cc1ccccc1C(=O)NCC1(c2cccs2)CC1 | -38.7% (inactive)
CC1=C(C#N)C(c2ccccc2Br)C2=C(CC(c3ccccc3)CC2=O)N1 (stereo not given) | 37.1% (active)
Nc1c(C(=O)Nc2cccc(C(=O)O)c2)sc2nc3c(cc12)CCCCC3 | -17.2% (inactive)
N#Cc1ccc(-c2cccs2)nc1SCc1ccc(Br)cc1 | -20.2% (inactive)
CCNS(=O)(=O)c1ccc(NC(=O)CCOCC)cc1 | 9.16% (inactive)
O=C(NCCOc1ccccc1)c1cc(NC2CCN(Cc3ccccc3)CC2)nc2ccccc12 | 10.3% (inactive)
C=CCn1c(SCC(=O)c2ccc(OC)c(C)c2)nnc1-c1ccncc1 | 4.75% (inactive)
COc1cc2cc(C)c3nnc(SCC(=O)NC(C)(C)C)n3c2cc1OC | -7.33% (inactive)
COc1cccc(N2CCN(CC(=O)Nc3ccccc3C(N)=O)CC2)c1 | 91.2% (active)
CCC(C)NC(=O)c1ccc(N2CCC3(CC2)OCCO3)c([N+](=O)[O-])c1 (stereo not given) | -13.8% (inactive)
CCNCC(=O)Nc1ccc(NC(C)=O)cc1 | 5.37% (inactive)
COc1ccccc1N1CCN(C(=O)CSc2nc3ccsc3c(=O)n2-c2ccccc2)CC1 | 1.01% (inactive)
CC(=O)c1c(C)oc2c1cc(NS(=O)(=O)c1ccc(C)cc1)c1ccccc12 | 62.9% (active)
Cn1c(/C(C#N)=C\c2ccc(-c3ccc(S(N)(=O)=O)cc3)o2)nc2ccccc21 | 36.2% (active)
FC(F)Oc1ccc(-c2csc(=Nc3cccnc3)n2C2CC2)cc1 | 50.1% (active)
O=C(Nc1ccc(Oc2ccc3ccccc3c2Cl)c(Cl)c1)c1cc2cc(Cl)ccc2oc1=O | 5.28% (inactive)
O=C(CC1C(=O)N(c2ccc(F)cc2)C(=O)N1Cc1cccs1)Nc1ccc(F)cc1 (stereo not given) | 5.51% (inactive)
